CHO-K1 Ca antag: nonselective inhibitor or artifact in parental CHO-K1 cells; AID 602250; 360,000 tested, 0.6% active; inhibition, % at 3 µM; ATP-induced calcium, Fluo-8 fluorescence;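 active = inhibition above a per-plate cutoff, the plate's mean sample inhibition plus 3 SD, cut at about 24% in these data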
CHO-K1 Ca PAM: nonselective calcium activators in parental CHO-K1 cells, primary screen, counter-screen for M1 PAM project, cell-based, Fluo-8 calcium fluorescence, full deck, 1536-well | activation, % at 3 µM | ATP EC20; 0% at ATP EC20, 100% at ATP max | AID 602247, 2012 | 360,000 tested, 0.02% active;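 active = activation above the run cutoff, the mean activation of all test compounds plus 3 SD, cut at about 40% in these data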;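 note: peak over basal fluorescence ratio in a 140 s read after ATP addition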
M1 ag: human M1 muscarinic receptor agonists, primary screen, Fluo-8 calcium fluorescence, CHO-K1 cells, HTS; Muscarinic acetylcholine receptor M1 (Homo sapiens), P11229; CHO-K1 hM1, agonist mode; 0% DMSO, 100% acetylcholine EC100; activation, % at 3 µM; 360,000 tested, 0.33% active;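 active = activation above the run's mean compound activation plus 3 SD, cut at about 16% in these data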;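 note: peak over basal fluorescence ratio within a 140 s kinetic read after compound addition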
Target sequence (P11229 whole entry, looked up): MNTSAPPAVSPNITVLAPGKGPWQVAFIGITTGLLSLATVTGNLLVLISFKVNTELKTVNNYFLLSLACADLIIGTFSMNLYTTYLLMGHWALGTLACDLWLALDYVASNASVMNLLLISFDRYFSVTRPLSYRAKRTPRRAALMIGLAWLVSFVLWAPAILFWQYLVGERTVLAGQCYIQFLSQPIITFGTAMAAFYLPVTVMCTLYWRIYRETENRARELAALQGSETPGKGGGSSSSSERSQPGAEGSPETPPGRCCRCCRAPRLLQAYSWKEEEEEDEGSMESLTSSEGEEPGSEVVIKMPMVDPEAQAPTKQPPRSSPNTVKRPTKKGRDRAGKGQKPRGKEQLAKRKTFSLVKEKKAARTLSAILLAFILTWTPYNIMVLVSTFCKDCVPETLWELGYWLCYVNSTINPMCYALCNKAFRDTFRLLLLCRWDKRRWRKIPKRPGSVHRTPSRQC
CHRM1 antagonist: human M1 muscarinic receptor antagonists, primary screen, CHO-K1 cells, Fluo-8 calcium fluorescence, 1536-well; Muscarinic acetylcholine receptor M1 (Homo sapiens), P11229; CHO-K1 hM1, ACh EC80 antagonist; inhibition, % at 3 µM; 360,000 tested, 1.3% active; AID 588852, 2011;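 active = percent inhibition above its own plate's cutoff, namely the mean of that plate's compound wells plus 3 SD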;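 note: peak over basal fluorescence ratio during 140 s after agonist addition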
CHRM1 PAM: human M1 muscarinic receptor positive allosteric modulators, primary screen, CHO-K1 cells, Fluo-8 calcium fluorescence, 1536-well. AID 588819, 2011. Muscarinic acetylcholine receptor M1 (Homo sapiens), P11229. 360,000 tested, 0.088% active. CHO-K1 hM1, ACh EC20; 0% = ACh EC20, 100% = maximal ACh. activation, % at 3 µM; in the data active = activation above about 19%, passing the limit was not always enough
M1 ag parental: counter-screen for M1 agonists: effect in parental CHO-K1 cells | Fluo-8 calcium fluorescence; scaled to maximal ATP response, vehicle zero | 360,000 tested, 0.48% active | activation, % at 3 µM; in the data active = activation above about 15%;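 note: untransfected CHO-K1 host cells lacking M1 receptor as counterscreen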
Hits are given with their value; 0 = inactive; - = no result given. An excerpt weighted towards active compounds, which were near 2.3% of everything screened.

SMILES	CHO-K1 Ca antag	CHO-K1 Ca PAM	M1 ag	CHRM1 antagonist	CHRM1 PAM	M1 ag parental
CC(C)c1nc(NCCO)c2nnn(Cc3ccccc3)c2n1	0	0	0	0	0	0
FC(F)(F)c1cccc(NC(=S)NCc2ccc(Cl)cc2)c1	0	0	0	0	0	17
CCc1cccc(NS(=O)(=O)c2csc(C(N)=O)c2)c1	0	0	0	0	0	16
c1cc(-c2n[nH]c(-c3ccncc3)n2)ccn1	0	0	0	0	0	20
COc1ccc(-c2cc(C(=O)N3CCN(c4ccccc4F)CC3)c3ccccc3n2)c(OC)c1	0	0	0	28.7	0	0
CCCNC(=O)c1ccc(S(=O)(=O)c2ccc(OC)cc2)c([N+](=O)[O-])c1	0	0	0	0	0	16
Cc1cccc(N(CC(=O)NCc2ccco2)S(=O)(=O)c2ccccc2)c1	0	0	0	0	0	0
CCOC(=O)c1cc2occc2n1Cc1c(F)cccc1Cl	0	0	0	0	0	0
CCN1CCCC1CNC(=O)C(=O)NC (configuration not stated)	0	0	0	0	0	0
CN1CCCCCC1=Nc1ccccc1C#N	0	0	0	27	0	0
COc1ccc(CCC(C)Nc2ccccc2F)cc1 (configuration not stated)	0	0	0	0	0	0
COc1ccc(-c2oc(NC(=O)CCl)c(C#N)c2-c2ccc(OC)cc2)cc1	0	0	0	46.2	0	0
OC(CSc1ccccc1)CN1CCN(c2ccc(Cl)cc2)CC1 (configuration not stated)	0	0	0	0	0	0
CCCC(=O)N1CCN(c2ccc(NC(=S)NC(=O)CC)cc2)CC1	0	0	0	0	0	0
CCN1/C(=C/c2ccc3cc(C)ccc3[n+]2CC)Sc2cc(C)c(C)cc21	49.9	0	0	39.5	0	0
O=C(Nc1nnc(-c2ccccc2Cl)o1)c1ccco1	0	0	0	0	0	0
Cc1cc(C)cc(NC(=O)c2ccc(CSc3nnc(C)s3)cc2)c1	0	0	0	36.5	0	0
O=S(=O)(/C=C/C=C/S(=O)(=O)c1ccccc1)c1ccccc1	0	0	0	0	0	0
CC(NC(=O)Nc1ccc(Cl)c(Cl)c1)C(c1ccccc1)N1CCOCC1 (configuration not stated)	0	0	30	0	0	38
CN(C(=O)c1ccc2c(c1)SC1=NS(=O)(=O)CCN12)C(c1ccccc1)c1ccccc1	0	0	0	41	0	0
COc1ccc(OC)c(NC(=O)Nc2ccc(Cl)cc2)c1	0	0	0	0	0	0
C=CC[C@@H](CC(=O)N[C@@H](CO)Cc1ccccc1)C(=O)NCCOC(=O)[C@@H](CC=C)Cc1ccc(F)cc1	23.9	0	0	0	0	0
CC(C)(O)C#Cc1ccc(CN2CCN(C3CCCCC3)C(CCO)C2)cc1 (configuration not stated)	0	0	0	25	0	0
CCN(CC)C(=O)C1=C(C)N(Cc2ccc(F)cc2)C(=O)C(CC(=O)NCCCCc2ccccc2)C1 (configuration not stated)	0	0	0	0	0	0
O=C(NCCCSc1ccccc1)c1cc(Br)ccc1O	0	0	0	31	0	0
COc1ccccc1CCNC(=O)c1cc(-c2ccccn2)nc2ccccc12	0	0	0	32.0	0	0
Cc1ccc(-c2cnc(NCc3cc4c(cc3[N+](=O)[O-])OCO4)n2C)cc1C	0	0	0	0	0	17.0
CCC(=O)NCCc1nc2cc(NC(=O)Nc3ccccc3)ccc2n1C	0	0	0	0	0	0
CN(CC(=O)NCCc1ccc(S(N)(=O)=O)cc1)S(=O)(=O)/C=C/c1ccccc1	0	0	0	0	0	0

Screens (PubChem)
